Data as given in the supplement of paper PMC7380943.
Where a name gives a salt, the structure may show the parent alone.

Key:
[1] = tested on: CLZ3 (HCA2 human fibroblast dual HR-NHEJ reporter); test: NHEJ repair efficiency (GFP+ cells) relative to control (log10 fold); higher = more non-homologous end joining; conditions: 5 µM; doxycycline 0.5 ug/mL
[2] = tested on: CLZ3 (HCA2 human fibroblast dual HR-NHEJ reporter); test: HR repair efficiency (tdTomato+ cells) relative to control (log10 fold); higher = more homologous recombination; conditions: 5 µM; doxycycline 0.5 ug/mL
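For HR repair efficiency (tdTomato+ cells) relative to control in this document: compound given one day before doxycycline, which switches on I-SceI endonuclease expression to create double-strand breaks within the integrated reporter.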
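For NHEJ repair efficiency (GFP+ cells) relative to control in this document: compound given one day ahead of doxycycline, which switches on I-SceI endonuclease to cut the chromosomally integrated reporter and create DSBs.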

SMILES	NHEJ repair efficiency (log10) [1]	HR repair efficiency (log10) [2]
CC[C@H]1CN2CC[C@@]3(C(=O)Nc4ccccc43)[C@@H]2C[C@@H]1/C(=C\OC)C(=O)OC [Isorhynchophylline]	-0.108	-0.0739
C[C@@H]1CCC=C2C(=O)C[C@H]3OOC(C)(C)[C@H]3[C@]21C [Nardosinone]	-0.0297	-0.0118
CC(C)=CCC[C@](C)(O)[C@H]1CC[C@]2(C)[C@@H]1[C@H](O)C[C@@H]1[C@@]3(C)CC[C@H](O)C(C)(C)[C@@H]3[C@@H](O[C@@H]3O[C@H](CO)[C@@H](O)[C@H](O)[C@H]3O)C[C@]12C [Ginsenoside Rh1]	-0.0663	0.25
O=c1ccc2cc3ccoc3c(O)c2o1 [Xanthotoxol]	0.0631	-0.0752
CCC1=C[C@H]2CN3CCc4c([nH]c5ccccc45)[C@](C(=O)OC)(C2)[C@H]13 [Catharanthine]	0.00477	0.0298
C[C@@]12C[C@@H](c3ccoc3)OC(=O)[C@@H]1CC[C@]1(C)[C@H]2[C@@H]2C=C[C@@]1(O)C(=O)O2 [Columbin]	-0.00145	-0.0272
COc1cc(C2OCC3C(c4cc(OC)c(O[C@@H]5O[C@H](CO)[C@@H](O)[C@H](O)[C@H]5O)c(OC)c4)OCC23)cc(OC)c1O[C@H]1O[C@@H](CO)[C@H](O)[C@@H](O)[C@@H]1O (stereo not given in full) [Eleutheroside E]	0.119	-0.0597
CC(C)=CCC[C@@](C)(O)[C@H]1CC[C@]2(C)[C@@H]1[C@H](O)C[C@@H]1[C@@]3(C)CC[C@H](O[C@@H]4O[C@H](CO)[C@@H](O)[C@H](O)[C@H]4O)C(C)(C)[C@@H]3CC[C@]12C [R-Ginsenoside Rh2]	-0.0662	-0.111
O=C1C=CC(=O)c2c(O)cccc21 [Juglone]	0.0328	-0.281
O=C(/C=C/c1ccccc1)OC[C@H]1O[C@@H](O[C@@H]2OC=C[C@H]3[C@H](O)[C@@H]4O[C@]4(CO)[C@@H]23)[C@H](O)[C@@H](O)[C@@H]1O [Picroside I]	-0.0564	-0.0261
CCN1C[C@]2(COC)[C@H](O)C[C@H](OC)[C@]34C1[C@H]([C@H](OC)[C@H]23)[C@]1(O)[C@H]2[C@@H](O)[C@](O)(C[C@H]24)[C@@H](OC)[C@@H]1O [Aconine]	-0.104	0.0705
COC[C@@]12CC[C@H](OC)[C@]34C([C@H]([C@H](OC)[C@H]13)[C@]1(O)[C@H]3[C@@H](OC(=O)c5ccccc5)[C@](O)(C[C@H]34)[C@@H](OC)[C@@H]1O)N(C)C2 [Benzoylhypaconine]	-0.013	0.00783
COc1cc(C(=O)OC2C3C=COC(OC4OC(CO)C(O)C(O)C4O)C3C3(CO)OC23)ccc1O (stereo not given) [Amphicoside Ii]	0.0243	-0.0261
c1c2c(cc3c1OCO3)-c1cc3ccc4c(c3c[n+]1CC2)OCO4 [Coptisine Chloride]	-0.16	0.0577
CN[C@@H](C)[C@H](O)c1ccccc1 [Ephedrine hydrochloride]	0.0488	-0.0579
CCN1C[C@]2(COC)[C@H](O)C[C@H](OC)[C@]34C1[C@H]([C@H](OC)[C@H]23)[C@@]1(OC(C)=O)C[C@H](OC)[C@@H]2C[C@@H]4[C@@H]1[C@H]2OC(=O)c1ccccc1 [13-Dehydroxyindaconintine]	0.0298	-0.0247
COc1ccc2c(c1OC)CN1CCc3cc4c(cc3C1C2)OCO4 (stereo not given) [Tetrahydroberberine]	-0.000562	0.103
O=c1cccc2n1C[C@@H]1CNC[C@H]2C1 [Cytisine]	0.00702	0.264
COc1cc([C@H]2OC[C@H]3[C@H]2CO[C@@H]3c2cc(OC)c(O[C@@H]3O[C@H](CO)[C@@H](O)[C@H](O)[C@H]3O)c(OC)c2)cc(OC)c1O[C@@H]1O[C@H](CO)[C@@H](O)[C@H](O)[C@H]1O [Eleutheroside D]	0.0455	-0.0848
CCN1CC2(COC)CCC(O)C34C5CC6C(OC)CC(O)(C5C6O)C(C(OC)C23)C14 (stereo not given) [Bullatine B]	-0.0469	0.0659
CN[C@@H](Cc1c[nH]c2ccccc12)C(=O)O [Abrine]	-0.159	-0.21
CCC(C)C(=O)O[C@@H]1[C@@H](OC(C)=O)[C@]2(C)[C@H](C(C)=O)CC[C@@]23O[C@]32CC[C@H]3C[C@@H](O[C@H]4C[C@@H](OC)[C@H](O[C@@H]5O[C@H](C)[C@@H](O)[C@@H](OC)[C@H]5O)[C@@H](C)O4)CC[C@]3(C)[C@@H]12 (stereo not given in full) [Tenacissoside H]	-0.0163	0.0233
CCN1C[C@]2(COC)CC[C@H](O)[C@]34C1[C@H]([C@H](OC)[C@H]23)[C@@]1(O)C[C@H](OC)[C@H]2C[C@@H]4[C@@H]1[C@H]2O [Neoline]	-0.0435	-0.186
C=C[C@@H]1C2=CCOC(=O)C2=CO[C@H]1O[C@@H]1O[C@H](CO)[C@@H](O)[C@H](O)[C@H]1O [Gentiopicrin]	-0.0046	0.0966
COC[C@]12CN(C)[C@@H]3[C@@H]4[C@H](OC)[C@H]1[C@@]3([C@@H](OC)C[C@H]2O)[C@@H]1C[C@@]2(O)[C@H](OC(=O)c3ccccc3)[C@@H]1[C@]4(OC(C)=O)[C@@H](O)[C@@H]2OC [Mesaconitine]	-0.0215	0.0192

SMILES	NHEJ repair efficiency (log10) [1]	HR repair efficiency (log10) [2]
CCN1C[C@]2(COC)CC[C@H](OC)[C@]34C1[C@H](C[C@H]23)[C@@]1(O)C[C@H](OC)[C@H]2C[C@@H]4[C@@H]1[C@H]2O [Talatisamine]	0.0604	0.0585
C=C(C)C1CC=C(C=O)CC1 (stereo not given) [Perillaldehyde]	0.0128	-0.104
O=c1ccc2cc(O[C@@H]3O[C@H](CO)[C@@H](O)[C@H](O)[C@H]3O)c(O)cc2o1 [Esculin Sesquihydrate]	0.0261	0.046
CC(=O)[C@]1(O)CC[C@@]2(O)[C@]1(C)[C@H](OC(=O)/C=C(\C)C(C)C)C[C@@H]1[C@@]3(C)CC[C@H](O)CC3=CC[C@]12O [Caudatin]	-0.0815	-0.0376
O=c1ccc2cc(O[C@@H]3O[C@H](CO)[C@@H](O)[C@H](O)[C@H]3O)c(O)cc2o1 [Aesculin]	0.023	0.148
CCCC[N+]1(C)[C@@H]2C[C@@H](OC(=O)[C@H](CO)c3ccccc3)C[C@H]1[C@@H]1O[C@@H]12 (stereo not given in full) [Scopolamine Butylbromide]	-0.172	0.0357
CCN1C[C@]2(COC)[C@H](O)C[C@H](OC)[C@@]34[C@@H]5C[C@@]6(O)[C@H](OC(=O)c7ccccc7)[C@@H]5[C@@](OC(C)=O)([C@@H]([C@H](OC)[C@H]23)[C@@H]14)[C@@H](O)[C@@H]6OC [Aconitine]	-0.148	0.0783
COC[C@]12CN(C)C3[C@@H]4[C@H](OC)[C@H]1[C@@]3([C@@H](OC)C[C@H]2O)[C@@H]1C[C@@]2(O)[C@H](OC(=O)c3ccccc3)[C@@H]1[C@]4(O)[C@@H](O)[C@@H]2OC [Benzoylmesaconine]	-0.0412	-0.144
O=C1C=CC[C@@H]2[C@H]3CCCN4CCC[C@@H](CN12)[C@@H]34 [Sophocarpine]	-0.0254	0.165
CC1(C)[C@H]2O[C@H]2[C@H]2[C@](C)(O)[C@@H]3CCC4[C@H](O)[C@@]3(C[C@@H](O)[C@@]21O)C[C@@]4(C)O [Rhodojaponin Iii]	0.0171	0.0481
CN1[C@@H]2C[C@@H](OC(=O)[C@H](CO)c3ccccc3)C[C@H]1[C@@H]1O[C@@H]12 [Scopolamine Hydrobromide]	0.039	-0.0275
CC(C)(C)[C@]1(O)CC2OC(=O)CC23C(=O)OC2OC(=O)[C@H](O)C231 (stereo not given in full) [Bilobalide]	0.0452	0.0541
CC1=C2C[C@H]3[C@@H](CC(=O)[C@H]4C[C@@H](O)CC[C@@]43C)[C@@H]2CC[C@]12O[C@@H]1C[C@H](C)CN[C@H]1[C@H]2C [Peimisine]	-0.0359	-0.00991
COc1ccc(Cc2nccc3cc(OC)c(OC)cc23)cc1OC [Papaverine hydrochloride]	-0.296	-0.22
C[C@H]1CC[C@H]2[C@H](C)[C@@H]3CC[C@@H]4[C@@H](C[C@H]5[C@H]4C[C@@H](O)[C@H]4C[C@@H](O)CC[C@@]45C)[C@@H]3CN2C1 [Hupehenine]	0.00613	-0.0543
CC(C)c1cc2c(c(O)c1O)[C@@]1(C(=O)O)CCCC(C)(C)[C@@H]1CC2 [Carnosic acid]	0.106	0.167
CC[C@H]1CN2CC[C@]3(C(=O)Nc4ccccc43)[C@@H]2C[C@@H]1/C(=C\OC)C(=O)OC [Rhynchophylline]	-0.15	-0.0611
COc1cc2c(cc1O)C[C@@H]1NCCc3cc(OC)c(O)c-2c31 [Norisoboldine]	-0.132	-0.0981
C/C=C/C#CC#C/C=C/c1ccco1 [Atractylodin]	0.014	0.114
C/C1=C\C2C(CCC3(CO3)C(O)C3C(O)C(C)CC3(O)C1=O)C2(C)C (stereo not given) [6,17-Epoxylathyrol]	-0.129	0.0115
C=C[C@@H](O)C#CC#C[C@@H](O)/C=C\CCCCCCC [Falcarindiol]	-0.109	-0.13
COc1cc2occc2c2oc(=O)ccc12 [Isobergapten]	-0.0955	-0.063
O=C1CCC[C@@H]2[C@H]3CCCN4CCC[C@@H](CN12)[C@@H]34 [Matrine]	-0.00125	-0.0371
CCN1C[C@]2(COC)CC[C@H](OC)[C@]34C1[C@H]([C@H](OC)[C@H]23)[C@@]1(OC(C)=O)C[C@H](OC)[C@@]2(O)C[C@@H]4[C@@H]1[C@H]2OC(=O)c1ccc(OC)cc1 [Crassicauline A]	0.00451	0.0792
N#C/C=C1/C=C[C@@H](O)[C@H](O)[C@H]1O[C@@H]1O[C@H](CO)[C@@H](O)[C@H](O)[C@H]1O [Lithospermoside]	0.0837	0.0424
